Hits are enriched below; roughly 1.7% of the tested compounds scored in any of these assays.
TrxR1 inh: blocks rat thioredoxin reductase 1 | O89049 | 1% of 390,000 active | Potency, µM (top dose mostly 114 µM), for the others: at the highest dose activity change, negative = inhibition, hits mostly inhibitors | recombinant rTrxR1, NADPH fluorescence consumption, selenite substrate | AID 588453; note: % is set by controls: 0 for no effect and ±100 for the full control effect; nearly all actives have a fitted effect of over 65% in size
Target sequence (O89049 whole entry, looked up): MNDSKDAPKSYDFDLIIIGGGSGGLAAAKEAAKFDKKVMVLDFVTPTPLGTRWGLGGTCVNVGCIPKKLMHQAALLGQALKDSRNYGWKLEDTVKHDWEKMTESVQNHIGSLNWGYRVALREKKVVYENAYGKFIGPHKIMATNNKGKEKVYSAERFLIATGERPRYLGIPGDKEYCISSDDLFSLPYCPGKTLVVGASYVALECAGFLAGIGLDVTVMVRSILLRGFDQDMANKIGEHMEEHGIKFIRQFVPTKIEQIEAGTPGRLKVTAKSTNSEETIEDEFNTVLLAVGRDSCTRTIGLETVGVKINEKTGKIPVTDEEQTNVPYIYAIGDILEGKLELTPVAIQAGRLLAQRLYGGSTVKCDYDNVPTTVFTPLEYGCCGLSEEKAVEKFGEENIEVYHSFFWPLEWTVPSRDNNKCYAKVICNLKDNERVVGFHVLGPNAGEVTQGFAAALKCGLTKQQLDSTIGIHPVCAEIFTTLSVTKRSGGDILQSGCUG
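Rat TrxR1 (90 nM in the dispensed reagent) was pre-reduced with 400 uM NADPH for 5 min at room temperature, then incubated with compound for 15 min. After 400 uM selenite was added, NADPH fluorescence (Ex 340/Em 450 nm) was followed for 8 min.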
12-LOX inh: inhibitors of human 12S-lipoxygenase ALOX12 | P18054 | purified 12hLO, xylenol orange hydroperoxide absorbance | Potency, µM (top dose mostly 108 µM), inactives show at the highest dose activity change, negative = inhibition, hits mostly inhibitors | 1.1% of 580,000 active | AID 1671190; note: % is set by controls: 0 for no effect and ±100 for the full control effect
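Hydroperoxide product was detected by ferrous iron/xylenol orange as the 573 to 405 nm absorbance ratio. Arachidonic acid at 40 uM (final) was turned over for 30 min at room temperature by 150 nM human 12hLO, pH 7.0 Hepes buffer, after 15 min compound preincubation.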
TrxR1 substrate: substrates of rat thioredoxin reductase 1; O89049; purified TrxR1 substrate turnover, NADPH consumption readout; Potency, µM (top dose mostly 114 µM), without a hit: at the top dose activity change, negative = substrate turnover; 0.01% of 390,000 active; AID 588456; note: % is set by controls: 0 for no effect and ±100 for the full control effect; nearly all actives have a fitted effect of over 50% in size
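Rat TrxR1, dispensed at 90 nM, was prereduced with 400 uM NADPH (final) for 5 min at ~22 deg C, then incubated with compound 15 min before 400 uM selenite. A first-read NADPH fluorescence drop versus no-compound background flagged substrates.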
GRP78 ERSR act: inducers of ER stress response in human glioma cells. U87-MG GRP78 promoter luciferase reporter, 16 h. Potency, µM, inactives show at the top dose activation, actives largely listed as activators. 0.02% of 420,000 active; note: series mostly up to about 76 µM; % of control where 0% means no effect; nearly all actives have a fitted effect of over 35% in size
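Stably transfected U87-MG human glioma cells carrying a GRP78-based luminescent sensor were seeded at 1000 cells/well, pin-dosed with compounds and incubated 16 h. Luciferase reagent was then added, and end-point luminescence was read after 10 min at room temperature.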
Anesthetic bind: candidate novel general anesthetic via apoferritin binding | 0.074% of 350,000 active | apoferritin/1-aminoanthracene competitive binding, fluorescence | Potency, µM (titrated, usually from 77.5 µM), for the others: at the highest dose activity change, negative = displacement, hits mostly inhibitors | AID 485281; note: % is set by controls: 0 for no effect and ±100 for the full control effect; nearly all actives have a fitted effect of over 20% in size
Target sequence (P02791 2-175 limits assumed): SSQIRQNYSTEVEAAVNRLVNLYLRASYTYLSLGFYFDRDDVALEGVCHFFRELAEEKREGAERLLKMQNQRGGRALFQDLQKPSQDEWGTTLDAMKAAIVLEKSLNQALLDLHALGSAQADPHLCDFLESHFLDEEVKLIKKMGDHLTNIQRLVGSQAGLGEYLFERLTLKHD
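Concentration-response curves derived by four-parameter Hill fitting of normalized fluorescence, where compounds displaced 1-AMA from 10 uM horse apoferritin following a brief 10 min room-temperature incubation; propofol titration acted as positive control.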
IDH1 R132H inh: blocks human mutant IDH1 R132H enzyme. O75874. IDH1-R132H enzyme, NADPH consumption, diaphorase/resazurin fluorescence. Potency, µM (series often up to 76.6 µM), without a hit: at the top dose activity change, negative = inhibition, usual class: inhibitors. 0.093% of 390,000 active. AID 602179; note: % is set by controls: 0 for no effect and ±100 for the full control effect; nearly all actives have a fitted effect of over 65% in size
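IDH1-R132H (0.5 ug/mL dispensed) in pH 7.5 Tris buffer was preincubated 30 min with compound, then given a substrate mix of 0.016 mM NADPH and 2 mM alpha-KG for 80 min at room temperature; remaining NADPH was read by diaphorase/resazurin fluorescence.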
* marks the source's active call; other numbers are inactive results; ? = inconclusive; / = no result given; ! = repeats disagree; [ ] = remark or other dose. Calls come from the whole dose curve; as a rule, active = well fitted curve in the direction sought with a large enough effect; inconclusive = small, poorly fitted or top-dose-only effect, or another doubt; inactive = no such curve, though single readings can be large; an effect the other way counts as inactive or inconclusive. Potency is the fitted concentration of half-maximal effect.

SMILES | TrxR1 inh | 12-LOX inh | TrxR1 substrate | GRP78 ERSR act | Anesthetic bind | IDH1 R132H inh
O=C1NCc2ccccc2CC12CCN(Cc1ccc(O)cc1)C2 (centres undefined) | / | 2% | / | / | / | /
COc1cccc(NC(=O)CN2C(=O)NC(c3ccc(C)cc3)C3=C2COC3=O)c1 (centres undefined) | / | 18% | / | / | / | /
COCc1cc(C)nc(SCC(=O)c2ccc(O)c(O)c2)c1C#N | -10% | 0.89µM* | -10% | 6% | -3% | 0%
O=C(Nc1nc(-c2ccc(Cl)cc2)cs1)NC1CCCCC1 | -9% | 50µM* | -4% | 3% | -12% | 2%
CC(=O)c1c(C)[nH]c(C(=O)C(C)Oc2ccc(C(=O)c3ccc(F)cc3)cc2)c1C (centres undefined) | / | -14% | / | / | / | /
COc1cc(C(=O)NC(=S)NNC(=O)[C@H]2C[C@@H]2c2ccccc2)cc(OC)c1OC | -19% | 32µM* | -7% | 1% | -2% | -2%
COCCN(C)C[C@H]1C[C@H](CO)CN(C(=O)c2csc(C(C)=O)c2)C1 | / | 29% | / | / | / | /
CC[C@@H](NC(C)=O)c1nc(-c2cccnn2)no1 | / | 46% | / | / | / | /
COCc1n[nH]c(=S)n1Cc1ccc(Cl)cc1 | / | 16µM* | / | / | / | /
Fc1ccc(NC(=S)Nc2cc(-c3ccccc3)[nH]n2)cc1Cl | 13%[57.1 µM] | 28µM* | 1%[57.1 µM] | -5% | -14% | -1%
COc1ccc(OCC(=O)NC(=S)Nc2ccc(S(=O)(=O)Nc3cc(OC)nc(OC)n3)cc2)cc1 | 6% | ? | 5%[11.4 µM] | -4% | -3% | 4%
CC(C)(C)NC(=O)C(c1ccc(O)cc1)N(Cc1ccco1)C(=O)CCC(=O)Nc1ccccn1 (centres undefined) | 15% | -17% | 6% | -1% | -12% | 0%
O=C1O[C@@H]2CN(S(=O)(=O)N3CCCC3)C[C@@H]2N1CCc1cccc(Cl)c1 | / | -5% | / | / | / | /
Cc1cc(=S)cc(C)n1CCO | 35µM* | -12% | 0% | -2% | -2% | 7%
CCCc1noc(-c2ccn3c(CNC(=O)Cc4cccc(F)c4)nnc3c2)n1 | / | 1% | / | / | / | /
Cc1ccc(C(C)C)c(OCCCNCc2cccnc2)c1 | -3% | -16% | 1% | -6% | -13% | -12%
CC1(COc2ccccc2)COc2ccc(C(=O)NCc3ccncc3)cc2N1 (centres undefined) | / | 28µM* | / | / | / | /
CCc1nnc(NS(=O)(=O)c2ccc(NC(=S)NC(=O)/C=C/c3ccc(OC)cc3)cc2)s1 | ? | -28% | -10% | -6% | 4% | 7%
O=C(CCCc1ccccc1)Nc1cc(C(F)(F)F)ccc1Cl | / | 8% | / | / | / | /
O=C1CSc2ccc(S(=O)(=O)CCC(=O)NC3CCCCC3)cc2N1 | 14µM* | 1% | 3% | -4% | -15% | -8%
CC(C)c1noc(C2CCCN(C(=O)C3CCCC3)CCC(=O)NCC2)n1 (centres undefined) | / | 24% | / | / | / | /
O=C(O)c1cccc(NC(=S)N/N=C/c2ccccc2OCc2ccc(Br)cc2)c1 | -18% | 16µM* | -6% | 4% | -20% | 0%
CCOC(=O)c1c(-c2ccccc2)csc1NC(=O)CSc1nnc(C)s1 | -9% | -3% | -8% | 1% | 7% | 4%
CCOC(=O)c1c(C)oc2c1c(C(c1cccnc1)N1CCOCC1)c(O)c1ccccc12 (centres undefined) | 11µM* | -8% | -13% | 16% | -20% | ?
Cc1ccc(-n2nc(C)c3c(C)cc(=O)n(CC(=O)NC(C)c4ccccc4)c32)cc1 (centres undefined) | 6%[57.1 µM] | -15% | 4%[57.1 µM] | -2% | -9% | -17%
SMILES | TrxR1 inh | 12-LOX inh | TrxR1 substrate | GRP78 ERSR act | Anesthetic bind | IDH1 R132H inh
CNc1ccc(Br)cc(C(=O)/C=C/c2cccc(OC)c2OC)c1=O | -7% | ? | -7% | 1% | 2% | 5%
O=C(NC1CCOC2(CCOCC2)C1)c1cn(CCN2CCNCC2)nn1 (centres undefined) | / | 22µM* | / | / | / | /
O=C(N/N=C/c1ccc(N2CCOCC2)o1)c1cccc(F)c1 | 11µM* | -2% | -1% | 5% | -5% | -3%
COC(=O)c1ccc2nc(-c3ccc(Cl)cc3)c(Cc3cccc(Cl)c3)n2c1 | / | -49% | / | / | / | /
CCOC(=O)C1CCN(c2nc3ccccc3nc2C(C#N)C(=O)NCCc2ccccc2)CC1 (centres undefined) | / | / | / | / | 14µM* | /
CSc1cccc(NC(=S)N2CCCN(Cc3cccc(Cl)c3)C2)c1 | 13% | 35µM* | -1% | 3% | 43% | -6%
CC(C)NC(=O)C1CC(=O)N(c2n[nH]c3cc(Br)ccc23)C1 (centres undefined) | / | 23% | / | / | / | /
COCCN(C)C(=O)c1cnn(-c2nccc(-c3cc(C)sc3C)n2)c1C | / | 2% | / | 3% | / | /
Cc1nc2ccc(C(=O)NC(C3CC3)C3CC3)cc2nc1C | / | 7% | / | / | / | /
Cc1ccccc1NC(=O)CSc1nc(-c2ccccc2)cn1-c1ccccc1F | 13%[57.1 µM] | -6% | 1%[57.1 µM] | -1% | 68% | 8%
CCOC(=O)C(=O)Nc1nccs1 | 14% | -12% | -1% | -5% | -3% | -4%
CC(=O)c1cc(O)c2ccccc2c1O | 32µM* | 1.6µM* | -4% | ? | -7% | 22%
O=C(Nc1ccc(Oc2ccc(Cl)cc2)cc1)c1nc2ccccc2nc1N1CCOCC1 | / | -7% | / | / | / | /
O=C1OCc2cc(NS(=O)(=O)c3cccs3)ccc21 | 10%[57.1 µM] | 1% | -4% | 9% | -3% | 2%
NC(=O)CCN1CCCCC1 | 4% | -3% | -4% | 1% | 0% | -5%
Clc1cccc(Cl)c1CO/N=C/c1cccc(Oc2ccccc2)c1 | / | -24% | / | / | / | /
C/C=C1\COC(C(=O)NCc2ccccn2)(C(F)(F)F)C=C1C=C(C)C (centres undefined) | 4µM* | / | 9% | -5% | -10% | /
O=C(c1ccc(F)cc1)N1CCC(c2nn(-c3ccc(Cl)cc3)c(=O)[nH]2)CC1 | / | 35µM* | / | / | / | /
CCOC(=O)C1CCN(c2nc3ccccc3nc2C(C#N)C(=O)NCc2ccccc2)CC1 (centres undefined) | / | -44% | / | / | / | /
Cc1[nH]n(-c2ccccc2)c(=O)c1/C=N/Nc1nncc(-c2ccccc2)n1 | -16% | 16µM* | -9% | -1% | 6% | 3%
COCCN1C=C2C(=O)C(C)(OC(=O)CCC(=O)OC)C(=O)C(Br)=C2C=C1c1ccc(OC)cc1 (centres undefined) | -7% | / | ? | -3% | / | 19%
COc1ccc(/C=C/C(=O)c2ccc(-c3ccccc3)cc2)cc1 | / | -6% | / | / | / | /
Cc1ccccc1OCc1n[nH]c(=S)n1Cc1ccccc1 | -14%[57.1 µM] | 50µM* | 8%[57.1 µM] | -2% | -19% | 1%
CCOc1cc(C=C(C#N)C#N)ccc1Oc1ccc([N+](=O)[O-])cn1 | 10µM* | -30% | -8% | 4% | -22% | -4%
CC(=O)N1CCN(CC[C@H]2CN(C(=O)Cc3ccccc3)CC[C@H]2CC(=O)O)CC1 | / | 1%[176 µM] | / | / | / | /
C1=CC2c3ccccc3NC(c3ccncc3)C2C1 (centres undefined) | 7.9µM* | ? | -2% | -6% | ? | -2%
Cc1ccc(NC2c3ncccc3C(=O)N2c2ccccc2C)cc1C (centres undefined) | -14% | 10µM* | -14% | 2% | -12% | ?
